Hits are enriched below; roughly 5.7% of the tested compounds scored in any of these assays.
HT1080 IDH1KD tx: qHTS for induction of synthetic lethality in tumor cells producing 2HG: qHTS for the HT-1080-IDH1KD cell line. HT-1080 IDH1 knockdown viability, ATP luminescence, 48 h. Potency, µM (titrated, usually from 46.1 µM), for the others: at the highest dose activity, negative = toxicity, usual class: cytotoxic. actives 2% (n = 360,000). AID 686971, 2013;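 further: 0% = DMSO wells and -100% = cell-free medium wells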
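% activity derives from luminescence (CellTiter-Glo), normalised to DMSO and no-cell wells. HT-1080-IDH1KD cells, 750/well, had 48 h compound exposure at 37 °C.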
KB-3-1 tox: qHTS assay for MDR1-selective chemotherapeutics: Primary screen using the parental adenocarcinoma cell KB-3-1; KB-3-1 viability, CellTiter-Glo ATP luminescence, 72 h; Potency, µM (titrated, usually from 46.1 µM), hits mostly cytotoxic; actives 1.4% (n = 400,000); further: nearly all actives have a fitted effect of over 60% in size
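Using CellTiter-Glo luminescence, growth of non-resistant KB-3-1 adenocarcinoma cells is assessed 72 h after pin-tool compound addition at 37 °C. Normalized responses across the concentration series yield fitted curves.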
HT1080-NT tox: qHTS for induction of synthetic lethality in tumor cells producing 2HG: qHTS for the HT-1080-NT fibrosarcoma cell line; HT-1080-NT fibrosarcoma viability, CellTiter-Glo ATP luminescence, 48 h; actives 1.6% (n = 360,000); Potency, µM (highest dose often 46.1 µM), inactives show at the top dose activity, negative = less viability, actives largely listed as cytotoxic;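 further: NT is the 2HG producing partner of a matched IDH1 knockdown line; 0% = DMSO-treated cells and -100% = media-only wells without cells; nearly all actives have a fitted effect of over 55% in size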
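Read-out is CellTiter-Glo luminescence after 10 minutes at room temperature, following 48 hours' compound treatment of HT-1080-NT cells (750 cells/well, RPMI, 5% FBS, 37 degrees C).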
KB-V1 MDR tox: qHTS assay for MDR1-selective chemotherapeutics: Primary screen using the drug-selected MDR subline cells KB-V1 | actives 3.4% (n = 400,000) | KB-V1 MDR cells viability, CellTiter-Glo, 72 h | Potency, µM (series often up to 46.1 µM), actives largely listed as cytotoxic; further: nearly all actives have a fitted effect of over 60% in size
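Cytotoxicity via CellTiter-Glo luminescence after 72 h compound exposure at 37 degrees C. Cells: drug-selected KB-V1 line, DMEM phenol-red free plus 10% FBS. Compounds tested at multiple concentrations; normalized data fitted to concentration-effect curves.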
* hit, by the source's call; i = inactive; ? = inconclusive; . = no result given; ! = repeats disagree. The call rests on the fitted dose curve; in most records, active means well fitted curve in the direction sought with a large enough effect; inconclusive means small, poorly fitted or top-dose-only effect, or another doubt; inactive means no such curve, though single readings can be large; an effect the other way counts as inactive or inconclusive. Unless noted, on the % scale 0 is the no-effect control and ±100 the full control effect; potency means the concentration at half of the fitted maximal effect.

SMILES | HT1080 IDH1KD tx | KB-3-1 tox | HT1080-NT tox | KB-V1 MDR tox
CCC[N+](C)(C)c1ccc(/C=C/c2ccnc3ccccc23)cc1 | . | 1.6µM* | . | ?
N=c1c2c(n(Cc3ccc(F)cc3)c3c1CCC3)CCC2 | 10µM* | i | 7.1µM* | i
COc1ccccc1-c1cc2nc(-c3ccccc3)cc(N3CCN(C(=O)c4ccoc4)CC3)n2n1 | -27% | ? | -11% | 9.2µM*
COc1ccc(CN2CCC(C(=O)NC(C)c3cccc4ccccc34)CC2)cc1 (stereo unspecified) | -14% | i | -16% | i
COc1cccc(OC)c1C(=O)Oc1ccc2c(c1)O/C(=C\c1ccncc1)C2=O | ? | ? | 18µM* | ?
CCOC(=O)c1ccccc1NC1(c2ccc(OC)cc2)C(=O)c2ccccc2C1=O | . | i | . | i
Cc1cc(C)nc(Nc2ncc(O)n2-c2ccc(C)c(C)c2)n1 | ? | i | 6% | 12µM*
COc1ccc(CCn2c(Br)nc3c2c(=O)[nH]c(=O)n3C)cc1 | 10µM* | 5.2µM* | ? | 4.1µM*
C[C@H](O)[C@@H]1CN2CCc3c([nH]c4ccc(-c5ccc6c(c5)OCO6)cc34)[C@@H]2C[C@@H]1N(C)C(=O)Nc1cc(Cl)cc(Cl)c1 | 7.3µM* | 13µM* | 9.2µM* | ?
Cc1ccc(-n2ccnc(NCCc3ccc(S(N)(=O)=O)cc3)c2=O)c(C)c1 | . | i | . | i
CCc1ccc(Nc2cc(C)nc3nc(Cc4ccc(Cl)cc4)nn23)cc1 | . | 21µM* | . | ?
COC(=O)C1=C(C)N(CCc2ccccc2)C(=O)C1(NS(=O)(=O)c1ccc(NC(C)=O)cc1)C(F)(F)F (stereo unspecified) | 6.3µM* | i | 10µM* | i
COc1ccc(-c2cc3nc(C)c(CCC(=O)N4CCN(c5ccccc5F)CC4)c(C)n3n2)c(OC)c1 | . | i | . | i
O=C(Nc1nc2ccc(S(=O)(=O)N3CCCCC3)cc2s1)C1CCCO1 (stereo unspecified) | -21% | ? | -1% | i
O=c1c2ccccc2n(Cc2cccc(F)c2)c(=O)n1Cc1ccccc1Cl | . | i | . | i
COc1ccc(-c2cnc3c(NC(C)=O)cc(-c4cccc(C(=O)NCCN(C)C)c4)cn23)cc1OC | 33µM* | i | ? | i
CCOC(=O)C1=C(C)NC(C)=C(C(=O)OCC)C1/C=C/c1ccccc1 | ? | i | ? | i
CCOc1ccccc1N(C)S(=O)(=O)c1ccc2c(c1)CC(C)N2C(=O)C1CC1 (stereo unspecified) | 15µM* | i | ? | ?
CCc1cccc2c(N=O)c(O)[nH]c12 | -18% | ? | 0% | 16µM*
COc1cccc2cc(C(=O)NCCc3c(C)[nH]c4ccc(Br)cc34)c(=O)oc12 | . | i | . | i
CCOc1ccc(NC(=O)c2nc(S(=O)(=O)Cc3ccccc3)ncc2Cl)cc1 | . | ? | . | i
N#C/C(=C/c1ccc(N2CCCCCC2)o1)c1ccc(Cl)cc1 | 2.2µM* | i | 5.6µM* | i
Cc1cn(C)c(CC(=O)N2CCN(c3ccccc3F)CC2)c1C(=O)O | . | i | . | i
COCCCNCCCOc1ccc(C(C)(C)c2ccccc2)cc1 | 4% | i | -9% | ?
CN1CCN(c2cccc(Nc3nn4c(=O)c5ccccc5nc4s3)c2)CC1 | . | i | . | i
SMILES | HT1080 IDH1KD tx | KB-3-1 tox | HT1080-NT tox | KB-V1 MDR tox
CCc1ccc(C(=O)c2cn(CC(=O)NCCc3ccc(OC)c(OC)c3)c3nc(C)ccc3c2=O)cc1 | . | i | . | i
CC(=O)N/C(=C/c1ccccc1)c1sc2ccccc2[n+]1CCCCI | . | i | . | i
COc1ccc2nc(C)cc(SCC(=O)NNC(=O)COc3ccccc3)c2c1 | 8% | i | 0% | ?
CCCCNC(=O)C1C2C=CC3(CN(Cc4ccc(C)cc4)C(=O)C13)O2 (stereo unspecified) | 11% | i | 16% | i
CCN1/C(=C2\SC(=S)N(Cc3ccccc3)C2=O)Sc2ccccc21 | 12% | i | 11% | i
COc1cc2c3c(c1)c(C1=NC(=S)NC1=O)c(O)n3C(C)(C)C=C2C | 25% | i | 11% | ?
CCOC(=O)C1(CCOC)CCN(Cc2ccc(COC)o2)CC1 | 2% | i | -4% | i
N#CCCn1nc(-c2ccccc2)cc1Nc1ccccc1NC(=O)C(F)(F)F | 12% | i | 0% | 21µM*
CC1CCc2sc(C(=O)OCC(=O)NCc3ccc(F)cc3)cc2C1 (stereo unspecified) | 21µM* | ? | ? | ?
CCN(C(=O)CCS(=O)(=O)c1cc2[nH]c(=O)c(=O)[nH]c2cc1C)c1ccccc1 | . | i | . | i
COc1ccc2cc(C#N)c(SCC(=O)N3CC(=O)Nc4ccccc43)nc2c1 | -8% | 7.3µM* | 0% | i
Cc1ccc(S(=O)(=O)Cc2ccc(C(=O)NCc3ccc4c(c3)OCO4)o2)cc1 | 10% | i | 11% | 9.2µM*
COc1ccc2nc(C)cc(Sc3nc4ccccc4s3)c2c1 | 23µM* | ? | 10µM* | 18µM*
CC(=O)Nc1cccc(-c2ccnc3c2CC(C)(C(=O)Nc2ccccc2)O3)c1 (stereo unspecified) | 0% | i | -14% | i
O=C(C[N+]1(CCO)CCOCC1)c1ccc2ccccc2c1 | . | i | . | i
CC(C)(C)n1c(O)c2n(c1=O)Cc1ccccc1N=C2c1ccccc1 | 1% | i | 7% | i
CCN=C1S/C(=C\c2ccc(N3CCOCC3)cc2C)C(=O)N1CC | -3% | 6.5µM* | 0% | ?
Cc1cc(NC(=O)CCN2C(=O)C3C4CCC(C4)C3C2=O)c(C)cc1Br (stereo unspecified) | -2% | i | -5% | 15µM*
CCCCCCn1c(=O)[nH]c2c(c1=O)CCC2 | -2% | i | -2% | i
NC(Cc1ccc(C(F)(F)F)cc1)c1csc(NC(=O)Nc2ccccc2Oc2ccccc2)n1 (stereo unspecified) | -6% | ? | ? | i
Cc1ccc(SCc2nc(-c3ccc(C(=O)NCC(C)c4ccccc4)cc3)oc2C)cc1 (stereo unspecified) | . | ? | . | i
Cc1cccc(C)c1NC(=O)CSc1nc2ccccc2c(=O)[nH]1 | -13% | i | 7% | 16µM*
CC1(C)N=C(N)N=C(N)N1c1ccc(OCC(=O)N2CCOCC2)cc1 | 6.5µM* | ? | 23µM* | i
COc1ccc(/C=C/c2nc(-c3ccccc3O)n(-c3ccccc3)n2)cc1 | -8% | i | -1% | 16µM*
CCC(C)(C)C1CCc2c(sc(N)c2C(N)=O)C1 (stereo unspecified) | -10% | i | -3% | i
O=C(CSc1nnc(Cn2nnc(-c3ccccc3)n2)n1-c1ccccc1)Nc1ccccc1 | -2% | i | 0% | 15µM*
O=C1CC(/C=C/c2ccccc2)(C(=O)NC2CCCC2)N1c1ccc(S(=O)(=O)N2CCCC2)cc1 (stereo unspecified) | -6% | i | -2% | 2.9µM*
Cc1ccccc1OCC(O)CN1CCN(CC(O)COc2ccccc2C)C(C)C1 (stereo unspecified) | ? | i | 26µM* | i
COc1ccc(CNc2cc(C)nc3ccc(OC)cc23)cc1 | 15µM* | i | ? | ?
